Some test systems named below: SR leukemia; RPMI-8226 leukemia; OVCAR-8 ovarian; OVCAR-5 ovarian; OVCAR-4 ovarian; SK-OV-3 ovarian; IGROV1 ovarian; OVCAR-3 ovarian; HS 578T breast; NCI/ADR-RES ovarian; T-47D breast; BT-549 breast; MDA-MB-435 melanoma; SW-620 colon; MCF7 breast; HCT-116 colon; HCC-2998 colon; KM12 colon.
Assay in all cases: NCI-60 one-dose screen, 48 h (100 = growth as untreated, 0 = no growth, -100 = all killed)
What all share (settings): 10 µM unless noted

The panel holds about 83,000 compounds, 20% with a hit somewhere; the sample as a whole holds those more often.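 Growth was measured after 48 h exposure to one concentration of compound in 96-well plates. Values under 10 count as active.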 A number with no mark means an inactive call. Activity calls are given as the source filed them.

Regarding `C=C(C)[C@@H]1CC[C@]2(C(=O)NNC(=O)c3cccnc3)CC[C@]3(C)[C@H](CC[C@@H]4[C@@]5(C)CCCNC(C)(C)[C@@H]5CC[C@]43C)[C@@H]12`, the growth in the assay on SR leukemia is 18.9%; in the assay on RPMI-8226 leukemia it was 46.6%; with OVCAR-8 ovarian, 76.7%; in the assay on OVCAR-5 ovarian, 96.9%; with OVCAR-4 ovarian, 75.3%; with SK-OV-3 ovarian it was 107%. Also, the growth was 91% in the assay with IGROV1 ovarian; 81.2% in the assay with OVCAR-3 ovarian; 67.3% in the assay on HS 578T breast; 90.5% in the assay with NCI/ADR-RES ovarian; 57.6% in the assay on T-47D breast; 82.3% in the assay with BT-549 breast. For the same molecule, the growth is 83.6% with MDA-MB-435 melanoma; 85.7% with SW-620 colon; 59% with MCF7 breast; 45.7% with HCT-116 colon; 73.4% with HCC-2998 colon; 78.4% in the assay on KM12 colon.
`Cn1cc(-c2csc(-c3cn(CCN)c4ccccc34)n2)c2cccnc21`: the growth was -16.9% (active) in the assay with SR leukemia; 51.1% in the assay on RPMI-8226 leukemia; 40.8% in the assay on OVCAR-8 ovarian; 74.9% in the assay with OVCAR-5 ovarian; 51.8% in the assay with OVCAR-4 ovarian; 63.8% in the assay with SK-OV-3 ovarian. Further, the growth in the assay with IGROV1 ovarian was 39.9%; in the assay with OVCAR-3 ovarian, 45.5%; with HS 578T breast, 67.6%; with NCI/ADR-RES ovarian it was 44.1%; in the assay with T-47D breast, 20%; with BT-549 breast, 59.6%. Besides, the growth with MDA-MB-435 melanoma is 16.6%; with SW-620 colon, 44.2%; in the assay on MCF7 breast, 16.7%; in the assay with HCT-116 colon it was 36.9%; in the assay on HCC-2998 colon, 65.3%; with KM12 colon, 46.3%.
Take `CCCCCCCCNc1cccc2c1C(=O)c1ccccc1C2=O`: the growth with SR leukemia is 108%; in the assay on RPMI-8226 leukemia, 105%; with OVCAR-8 ovarian, 111%; in the assay with OVCAR-5 ovarian, 105%; in the assay on OVCAR-4 ovarian, 103%; with SK-OV-3 ovarian, 108%. In addition, the growth is 105% with IGROV1 ovarian; 92.6% in the assay with OVCAR-3 ovarian; 95.7% in the assay with HS 578T breast; 112% in the assay on NCI/ADR-RES ovarian; 94.5% in the assay on T-47D breast; 101% in the assay on BT-549 breast. Also, the growth in the assay with MDA-MB-435 melanoma was 105%; with SW-620 colon it was 93.5%; with MCF7 breast, 102%; with HCT-116 colon, 103%; with HCC-2998 colon, 107%; in the assay on KM12 colon it was 103%.
For the molecule `N#C/C(=C\c1ccc(-c2cccc(C(F)(F)F)c2)o1)c1nc(-c2ccco2)cs1`, the growth in the assay with SR leukemia was 99.6%; in the assay on RPMI-8226 leukemia it was 45.8%; with OVCAR-8 ovarian it was 99.8%; with OVCAR-5 ovarian it was 60.2%; in the assay with OVCAR-4 ovarian it was 16.8%; in the assay with SK-OV-3 ovarian, 112%. Besides, the growth in the assay on IGROV1 ovarian was 57.5%; with OVCAR-3 ovarian, 100%; with HS 578T breast it was 102%; in the assay on NCI/ADR-RES ovarian, 97.1%; in the assay with T-47D breast it was -17.6% (active); in the assay with BT-549 breast, 97%. The growth in the assay on MDA-MB-435 melanoma was 102%; in the assay on SW-620 colon, 104%; in the assay on MCF7 breast it was 22.4%; in the assay on HCT-116 colon it was 91.7%; with HCC-2998 colon it was 29.5%; in the assay on KM12 colon, 65.5%.
Turning to `CCc1nnc(NC(=O)c2ccoc2COc2ccccc2)s1`, the growth with SR leukemia was 26.4%; in the assay on RPMI-8226 leukemia, 30.8%; with OVCAR-8 ovarian, 63.8%; with OVCAR-5 ovarian, 84.7%; in the assay on OVCAR-4 ovarian, 92.2%; with SK-OV-3 ovarian it was 75.9%. For the same molecule, the growth with IGROV1 ovarian was 53.4%; with OVCAR-3 ovarian it was 33.8%; in the assay with HS 578T breast, 62%; in the assay with NCI/ADR-RES ovarian it was 12%; in the assay on T-47D breast, 45.7%; with BT-549 breast, 51.2%. The growth in the assay with MDA-MB-435 melanoma is -26.1% (active); in the assay on SW-620 colon, 24%; with MCF7 breast it was 24%; with HCT-116 colon it was 30.6%; in the assay on HCC-2998 colon, 69%; in the assay with KM12 colon it was 31.6%.
Take `COc1cnc2c(c1)C(=O)c1c-2n(CCCNC2=NCCS2)c(=O)c2cc([N+](=O)[O-])ccc12`: the growth in the assay on SR leukemia is -9.1% (active); in the assay on RPMI-8226 leukemia, -32.1% (active); in the assay with OVCAR-8 ovarian, -6.2% (active); in the assay on OVCAR-5 ovarian, 28.9%; in the assay on OVCAR-4 ovarian it was -71.9% (active); in the assay with SK-OV-3 ovarian, 9.4% (active). The growth in the assay with IGROV1 ovarian was -0.756% (active); in the assay on OVCAR-3 ovarian, -71.1% (active); in the assay with HS 578T breast, 69.9%; in the assay with NCI/ADR-RES ovarian, -8.56% (active); in the assay on T-47D breast it was 14.4%; in the assay on BT-549 breast, 35%. For the same molecule, the growth with MDA-MB-435 melanoma was -92.7% (active); with SW-620 colon it was -59% (active); with MCF7 breast, -51.3% (active); in the assay with HCT-116 colon it was -66.4% (active); in the assay with HCC-2998 colon it was -61.2% (active); in the assay with KM12 colon it was -43.9% (active).
As for `Cc1ccc(-c2nn(Cc3cn(-c4cc(C)nc5ccccc45)nn3)c3ncnc(N)c23)cc1`, the growth in the assay on SR leukemia is 61.6%; with RPMI-8226 leukemia it was 35.6%; in the assay with OVCAR-8 ovarian it was 62.5%; in the assay on OVCAR-5 ovarian, 57.9%; with OVCAR-4 ovarian, 51.7%; in the assay with SK-OV-3 ovarian, 56.5%. For the same molecule, the growth was 15.5% in the assay on IGROV1 ovarian; 53.1% with OVCAR-3 ovarian; 18.2% with HS 578T breast; 59.7% in the assay on NCI/ADR-RES ovarian; 19.6% with T-47D breast; 64.4% in the assay on BT-549 breast. The growth in the assay with MDA-MB-435 melanoma is 50.2%; with SW-620 colon it was 82.4%; with MCF7 breast, 34.6%; with HCT-116 colon, 53.8%; with HCC-2998 colon it was 76.4%; in the assay with KM12 colon, 74.4%.
For `c1cnc2[nH]cc(-c3csc(-c4cn(CCCN5CCCCC5)c5ccccc45)n3)c2c1`, the growth was -31.4% (active) with SR leukemia; -26.8% (active) in the assay on RPMI-8226 leukemia; 69.7% in the assay with OVCAR-8 ovarian; 92.5% with OVCAR-5 ovarian; 75.7% in the assay on OVCAR-4 ovarian; 94.2% in the assay with SK-OV-3 ovarian. In addition, the growth in the assay on IGROV1 ovarian was 34.6%; in the assay on OVCAR-3 ovarian, 60.4%; in the assay on HS 578T breast, 73.3%; in the assay on NCI/ADR-RES ovarian, 68.1%; in the assay on T-47D breast it was 63.1%; in the assay on BT-549 breast, 90.9%. Also, the growth in the assay on MDA-MB-435 melanoma is 1.72% (active); in the assay with SW-620 colon it was -47.4% (active); with MCF7 breast, 22.2%; in the assay with HCT-116 colon it was 60.6%; in the assay with HCC-2998 colon, 87.6%; in the assay on KM12 colon, 63.3%.

The record behind these values is PubChem BioAssay (NCI).
